This is part of a sample that, as a whole, favours compounds with a hit. Of some 83,000 tested, about 20% had one in any assay.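 Interpretation: 100, growth as untreated; towards 0, rising growth inhibition; 0, no net growth; 0 to -100, cell death. Compounds scoring below 10 were considered active.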 Unmarked numbers belong to inactive results. Calls of active or inactive are those of the source.

Test systems include MOLT-4 leukemia; RPMI-8226 leukemia; OVCAR-8 ovarian; OVCAR-5 ovarian; OVCAR-4 ovarian; SK-OV-3 ovarian; IGROV1 ovarian; OVCAR-3 ovarian; HS 578T breast; NCI/ADR-RES ovarian; BT-549 breast; MDA-MB-435 melanoma; SW-620 colon; MCF7 breast; HCT-116 colon; HCC-2998 colon; KM12 colon; T-47D breast.
Common to all, as to assay: NCI-60 one-dose screen, 48 h (100 = growth as untreated, 0 = no growth, -100 = all killed)
Holding throughout (details): 10 µM unless noted

Consider `CC(C)=CCC/C(C)=C/C=N\N=C(/N)N[N+](=O)[O-]`, for which the growth in the test with MOLT-4 leukemia was 90.9%; in the test on RPMI-8226 leukemia it was 93.6%; with OVCAR-8 ovarian, 104%; in the test with OVCAR-5 ovarian, 103%; with OVCAR-4 ovarian it was 93.4%; in the test with SK-OV-3 ovarian, 98.9%. Besides, the growth with IGROV1 ovarian is 99.5%; in the test on OVCAR-3 ovarian, 101%; in the test on HS 578T breast it was 99.8%; in the test with NCI/ADR-RES ovarian, 102%; in the test on BT-549 breast, 92.8%; in the test on MDA-MB-435 melanoma it was 94%. Also, the growth in the test on SW-620 colon is 106%; in the test on MCF7 breast it was 81.1%; with HCT-116 colon, 91.1%; in the test on HCC-2998 colon it was 108%; in the test with KM12 colon it was 95.7%.

Regarding `CCCc1cc(O)c2c3c(c(=O)oc2c1)CN(C)CC3`, the growth with MOLT-4 leukemia is 27%; with RPMI-8226 leukemia it was 28.4%; in the test on OVCAR-8 ovarian, 32.3%; in the test with OVCAR-5 ovarian it was 55.9%; in the test on OVCAR-4 ovarian, 56.3%; with SK-OV-3 ovarian, 26.8%. The growth in the test on IGROV1 ovarian is 32.7%; with OVCAR-3 ovarian, -3.56% (active); in the test on HS 578T breast, 45.7%; in the test on T-47D breast, 25.5%; in the test on BT-549 breast, 39.2%; in the test with MDA-MB-435 melanoma, -57.8% (active). The growth in the test on SW-620 colon is 12.8%; in the test with MCF7 breast it was 19%; in the test on HCT-116 colon it was 20.8%; with HCC-2998 colon, 53.9%; in the test on KM12 colon it was 35.7%.

Consider `O=NN1CCCc2cccc(O)c21`, for which the growth is 51.8% in the test on MOLT-4 leukemia; 44.5% with RPMI-8226 leukemia; 24% in the test with OVCAR-8 ovarian; 115% with OVCAR-5 ovarian; 63.7% with OVCAR-4 ovarian; 38.8% in the test on SK-OV-3 ovarian. Further, the growth in the test on IGROV1 ovarian is 44.4%; in the test on OVCAR-3 ovarian, 49.6%; with HS 578T breast, 46.3%; in the test on NCI/ADR-RES ovarian, 32.5%; in the test with T-47D breast it was 77.2%; with BT-549 breast it was 54.2%. In addition, the growth in the test on MDA-MB-435 melanoma is 52.1%; in the test on MCF7 breast it was 27.2%; in the test on HCT-116 colon it was 21.7%; in the test on HCC-2998 colon, 55.7%; with KM12 colon it was 68.4%.

As for `CCOC(=O)CCC(NC(=O)C(Cc1ccc(N(CCCl)CCCl)cc1)NC=O)C(=O)OCC` (stereo not drawn), the growth was 5.13% (active) in the test on MOLT-4 leukemia; 30.6% in the test on RPMI-8226 leukemia; 44.5% in the test on OVCAR-8 ovarian; 42.9% in the test on OVCAR-5 ovarian; 61.4% in the test with OVCAR-4 ovarian; 135% in the test with SK-OV-3 ovarian. Moreover, the growth is 67.2% in the test with IGROV1 ovarian; -17.4% (active) in the test with OVCAR-3 ovarian; 51.8% with HS 578T breast; 67.2% in the test on NCI/ADR-RES ovarian; 69.6% in the test with BT-549 breast; 21.1% with MDA-MB-435 melanoma. For the same compound, the growth was 22.1% in the test on MCF7 breast, 61.5% with HCT-116 colon, 46.9% in the test with HCC-2998 colon and 82.7% with KM12 colon.

For `Clc1ccc2nnnn2n1`, the growth in the test with MOLT-4 leukemia is 17.3%; with RPMI-8226 leukemia it was 5.38% (active); in the test on OVCAR-8 ovarian it was 74.1%; with OVCAR-5 ovarian it was 67.1%; in the test with OVCAR-4 ovarian, 37.8%; in the test on SK-OV-3 ovarian it was 92%. Also, the growth is -3.95% (active) in the test on OVCAR-3 ovarian; 89.6% in the test on HS 578T breast; 59.2% in the test with NCI/ADR-RES ovarian; 57.4% with T-47D breast; 29.1% with BT-549 breast; -1.91% (active) in the test on MDA-MB-435 melanoma. Also, the growth in the test with SW-620 colon is 24.5%; in the test with MCF7 breast it was 19.2%; with HCT-116 colon, -15.9% (active); in the test with HCC-2998 colon, 107%.

On to `C=CCCCCCCCCC(=O)[O-].C=CCCCCCCCCC(=O)[O-].[Zn+2]`, for which the growth in the test with MOLT-4 leukemia was 103%; with RPMI-8226 leukemia, 95.2%; in the test on OVCAR-8 ovarian, 96.6%; with OVCAR-5 ovarian it was 106%; in the test on OVCAR-4 ovarian, 115%; in the test with SK-OV-3 ovarian it was 112%. Moreover, the growth in the test on IGROV1 ovarian is 105%; in the test on OVCAR-3 ovarian, 118%; in the test on HS 578T breast it was 105%; in the test on NCI/ADR-RES ovarian it was 99.2%; with BT-549 breast it was 108%; in the test on MDA-MB-435 melanoma, 100%. Further, the growth was 102% in the test on SW-620 colon, 108% with MCF7 breast, 107% with HCC-2998 colon and 94.3% in the test with KM12 colon.

`Cc1ccc2c(C(C[N+](=O)[O-])c3cccs3)c(-c3ccccc3)[nH]c2c1` (stereo not drawn): the growth in the test on MOLT-4 leukemia was 16.2%; in the test on RPMI-8226 leukemia, 11.8%; in the test with OVCAR-8 ovarian it was 33%; in the test on OVCAR-5 ovarian, 58.8%; in the test with SK-OV-3 ovarian, 22.7%; in the test with IGROV1 ovarian, 31.4%. The growth is 10.2% in the test with OVCAR-3 ovarian; -11.7% (active) in the test on HS 578T breast; 11.7% with NCI/ADR-RES ovarian; 14.6% in the test on T-47D breast; 33.8% in the test with BT-549 breast; -31.1% (active) in the test with MDA-MB-435 melanoma. In addition, the growth was 18.5% with SW-620 colon; 17.8% in the test with MCF7 breast; 23.2% with HCT-116 colon; 40.3% with HCC-2998 colon; 21.4% in the test on KM12 colon.

Turning to `CCn1nccc1NC(=O)C(=O)c1cn(Cc2ccc(F)cc2)c2cccc(OC)c12`, the growth was 66.4% in the test on MOLT-4 leukemia; 59.9% with RPMI-8226 leukemia; 92.2% with OVCAR-8 ovarian; 96.8% in the test with OVCAR-5 ovarian; 94.8% in the test with OVCAR-4 ovarian; 100% with SK-OV-3 ovarian. Moreover, the growth in the test on IGROV1 ovarian was 3.65% (active); in the test on HS 578T breast, 89%; in the test on NCI/ADR-RES ovarian it was 90.2%; with T-47D breast, 80.5%; in the test with BT-549 breast, 86.1%; in the test on MDA-MB-435 melanoma, 104%. The growth is 93.3% in the test on SW-620 colon; 97.3% with MCF7 breast; 51.1% in the test on HCT-116 colon; 102% in the test with HCC-2998 colon; 97.2% with KM12 colon.
